Results: PubChem BioAssay (Tox21)
Results filed as inconclusive are left out. Calls of active or inactive are those of the source. Unless noted, the call rests on the fitted dose curve; in most records, active means well fitted curve in the direction sought with a large enough effect in the repeat runs; inconclusive means weak or mixed curves; inactive means no such curve, though single readings can be large; an effect the other way counts as inactive or inconclusive.

Key:
[1] = biological target: Thyrotropin receptor (Homo sapiens) (UniProt P16473); assay: qHTS assay to identify small molecule antagonists of the thyroid stimulating hormone receptor (TSHR) signaling pathway (AID 1259385; calls by dose curve; further: nearly all actives have a fitted effect of over 20% in size; further: potency means the concentration at half of the fitted maximal effect); settings: TSHR-HEK293 cAMP HTRF, TSH-stimulated antagonist mode; series mostly up to 92.4 µM
Procedure, shortened: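 TSHR-HEK293 cells were plated and held 18 h at 37C/5% CO2, then given compound plus Ro20-1724 and stimulated with TSH at 1.5 ng/mL final. After 30 min at room temperature, cAMP was detected with cAMP-d2/anti-cAMP-cryptate (1 h) by fluorescence.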

[2] = qHTS assay to identify small molecule agonists of the estrogen receptor alpha (ER-alpha) signaling pathway in the presence of an antagonist - cell viability counter screen (AID 1259386); settings: VM7Luc4E2 viability, CellTiter-Fluor fluorescence, 22 h; series mostly up to 92.4 µM;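 further: cells exposed to compounds for 22 h at 37 °C before the viability read; nearly all actives have a fitted effect of over 30% in size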; further: potency means the concentration at half of the fitted maximal effect
Procedure, shortened: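 VM7Luc4E2 cells (endogenous full-length ER-alpha, 4×ERE-luciferase) were held 5 days in phenol red-free medium with 10% charcoal-stripped FBS, plated, then given 10.0nM ICI-182,780 and compounds at 15 concentrations for 22hr at 37C; viability read by CellTiter-Fluor fluorescence.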

[3] = biological target: Progesterone receptor (Homo sapiens) (UniProt P06401); assay: qHTS assay to identify small molecule agonists of the progesterone receptor (PR) signaling pathway (AID 1346784; calls by dose curve; further: nearly all actives have a fitted effect of over 30% in size; further: potency means the concentration at half of the fitted maximal effect); settings: PR-UAS-bla HEK293T, beta-lactamase FRET ratio, 16 h; series mostly up to 92.4 µM
Procedure, shortened: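 Cells (PR-UAS-bla HEK 293T, GripTite) were plated in assay medium containing 2% charcoal-stripped FBS and incubated 6 hr. Test compounds in DMSO were added for 16 hr at 37C. FRET substrate was then loaded for 2 hr at room temperature before fluorescence reading.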

[4] = biological target: Progesterone receptor (Homo sapiens) (UniProt P06401); assay: qHTS assay to identify small molecule antagonists of the progesterone receptor (PR) signaling pathway (AID 1346795; active means well fitted inhibition curve with a large enough effect in the signal ratio in the repeat runs, not every such curve was filed as active; the % refers to the signal ratio; further: potency means the concentration at half of the fitted maximal effect); settings: PR-UAS-bla HEK293T, beta-lactamase FRET ratio, 16 h; series mostly up to 92.4 µM
Procedure, shortened: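 Antagonist mode: compounds tested against 1 nM (final) promegestone stimulation in HEK293T cells expressing PR-UAS-bla reporter, 16 hr at 37C, 5% CO2; beta-lactamase activity detected via B/G FRET substrate after 2 hr at room temperature.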

[5] = qHTS assay to identify small molecule antagonists of the progesterone receptor (PR) signaling pathway - cell viability counter screen (AID 1346798); settings: PR-UAS-bla HEK293T viability, CellTiter-Glo luminescence, 16 h; series mostly up to 92.4 µM; further: nearly all actives have a fitted effect of over 50% in size; further: potency means the concentration at half of the fitted maximal effect
Procedure, shortened: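 Counter screen for cytotoxicity: viability of PR-UAS-bla HEK293T cells was measured with CellTiter-Glo luminescence following 16 hr compound exposure in the presence of R5020.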

[6] = qHTS assay to identify small molecule agonists of the progesterone receptor (PR) signaling pathway - cell viability counter screen (AID 1346799; calls by dose curve; further: nearly all actives have a fitted effect of over 45% in size; further: potency means the concentration at half of the fitted maximal effect); settings: PR-UAS-bla HEK293T viability, CellTiter-Glo luminescence, 16 h; series mostly up to 92.4 µM
Procedure, shortened: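 Cells (PR-UAS-bla HEK293T) are plated at 3,000/well in 2% charcoal-stripped FBS medium, rested 6 hr, dosed and incubated 16 hr at 37C. CellTiter-Glo is then added and luminescence measured after 30 min at room temperature.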

[7] = qHTS assay to identify small molecule antagonists of the TGF-beta/Smad signaling pathway - cell viability counter screen (AID 1346824); settings: SBE-bla HEK293T viability, CellTiter-Glo luminescence; series mostly up to 76.8 µM; further: nearly all actives have a fitted effect of over 50% in size
Procedure, shortened: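 SBE-bla HEK 293T cells were plated overnight at 37 C, then given compounds in DMSO plus TGF-beta1 (added as 0.25 ng/mL solution) for 5 hr. After the bla read, CellTiter-Glo was added to the same wells and luminescence read after 30 min at room temperature.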

[8] = qHTS assay to identify small molecule agonists of the TGF-beta/Smad signaling pathway - cell viability counter screen (AID 1346829); settings: SBE-bla HEK293T viability, CellTiter-Glo luminescence, 5 h; series mostly up to 76.8 µM; further: top concentration of the series differs between compounds; nearly all actives have a fitted effect of over 45% in size
Procedure, shortened: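 Tox21 qHTS format: SBE-bla HEK 293T cells treated with DMSO-dissolved compounds for 5 hr; CellTiter-Glo luminescence after 30 min at room temperature.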

[9] = biological target: Thyrotropin-releasing hormone receptor (Homo sapiens) (UniProt P34981); assay: qHTS assay to identify small molecule antagonists of the thyrotropin-releasing hormone receptor (TRHR) signaling pathway (AID 1346877; active means well fitted inhibition curve with a large enough effect in the repeat runs, not every such curve was filed as active); settings: TRHR-HEK293, TRH-induced calcium fluorescence, antagonist mode; series mostly up to 51.3 µM
Procedure, shortened: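 TRHR-expressing HEK293 cells were seeded, cultured 18 h at 37 °C, then loaded with calcium dye for 2 h. Compounds were pre-incubated 5 min at room temperature before 1 nM TRH (final) was added, and kinetic fluorescence was recorded for 3 min.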

[10] = qHTS assay to identify small molecule agonists of the TGF-beta/Smad signaling pathway (AID 1346859; active means well fitted activation curve with a large enough effect in the signal ratio in the repeat runs, not every such curve was filed as active; the % refers to the signal ratio); settings: SBE-bla HEK293T, TGF-beta/Smad beta-lactamase reporter, 5 h; series mostly up to 76.8 µM
Procedure, shortened: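 Reporter line: HEK 293T with stably integrated SBE-controlled beta-lactamase. Compound exposure lasts 5 hr at 37 C and 5% CO2; substrate loading follows for 2 hr at room temperature, with emission read at 460 and 530 nm.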

Measured: Potency

Sequence of Progesterone receptor (Homo sapiens) (P06401 whole entry, looked up): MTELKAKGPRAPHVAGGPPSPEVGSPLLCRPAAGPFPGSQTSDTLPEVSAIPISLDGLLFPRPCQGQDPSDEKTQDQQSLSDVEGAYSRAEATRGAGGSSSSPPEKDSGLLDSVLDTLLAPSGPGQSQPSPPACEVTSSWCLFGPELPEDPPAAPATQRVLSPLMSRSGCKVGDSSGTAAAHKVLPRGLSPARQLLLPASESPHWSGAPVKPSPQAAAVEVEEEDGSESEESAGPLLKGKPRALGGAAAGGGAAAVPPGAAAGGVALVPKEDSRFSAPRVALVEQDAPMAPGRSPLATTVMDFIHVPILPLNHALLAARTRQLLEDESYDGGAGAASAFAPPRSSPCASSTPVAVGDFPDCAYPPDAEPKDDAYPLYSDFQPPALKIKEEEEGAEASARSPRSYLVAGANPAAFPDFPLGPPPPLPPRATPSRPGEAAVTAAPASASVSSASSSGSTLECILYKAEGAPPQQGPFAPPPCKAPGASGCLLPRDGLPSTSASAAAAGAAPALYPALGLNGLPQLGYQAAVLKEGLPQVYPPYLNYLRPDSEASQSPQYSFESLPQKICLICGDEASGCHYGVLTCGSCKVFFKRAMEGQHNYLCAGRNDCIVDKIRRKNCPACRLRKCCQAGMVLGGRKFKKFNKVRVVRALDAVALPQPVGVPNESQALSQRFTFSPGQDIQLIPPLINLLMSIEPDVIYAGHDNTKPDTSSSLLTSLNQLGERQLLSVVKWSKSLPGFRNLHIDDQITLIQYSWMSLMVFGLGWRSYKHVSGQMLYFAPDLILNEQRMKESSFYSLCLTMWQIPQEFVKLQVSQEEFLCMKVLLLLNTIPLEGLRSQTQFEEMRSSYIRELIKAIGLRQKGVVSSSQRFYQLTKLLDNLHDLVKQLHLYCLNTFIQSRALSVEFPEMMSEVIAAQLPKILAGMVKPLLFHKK
Sequence of Thyrotropin-releasing hormone receptor (Homo sapiens) (P34981 whole entry, looked up): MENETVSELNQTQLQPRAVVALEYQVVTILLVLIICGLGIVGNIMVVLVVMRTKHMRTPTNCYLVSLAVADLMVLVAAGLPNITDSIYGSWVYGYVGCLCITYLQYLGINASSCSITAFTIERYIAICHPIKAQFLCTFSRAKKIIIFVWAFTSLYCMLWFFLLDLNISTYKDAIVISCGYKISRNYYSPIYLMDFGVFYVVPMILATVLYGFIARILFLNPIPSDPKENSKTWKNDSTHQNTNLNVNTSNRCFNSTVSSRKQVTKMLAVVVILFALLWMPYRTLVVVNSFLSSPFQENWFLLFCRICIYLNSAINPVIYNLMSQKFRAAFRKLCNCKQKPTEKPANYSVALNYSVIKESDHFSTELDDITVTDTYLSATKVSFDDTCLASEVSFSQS
Sequence of Thyrotropin receptor (Homo sapiens) (P16473 whole entry, looked up): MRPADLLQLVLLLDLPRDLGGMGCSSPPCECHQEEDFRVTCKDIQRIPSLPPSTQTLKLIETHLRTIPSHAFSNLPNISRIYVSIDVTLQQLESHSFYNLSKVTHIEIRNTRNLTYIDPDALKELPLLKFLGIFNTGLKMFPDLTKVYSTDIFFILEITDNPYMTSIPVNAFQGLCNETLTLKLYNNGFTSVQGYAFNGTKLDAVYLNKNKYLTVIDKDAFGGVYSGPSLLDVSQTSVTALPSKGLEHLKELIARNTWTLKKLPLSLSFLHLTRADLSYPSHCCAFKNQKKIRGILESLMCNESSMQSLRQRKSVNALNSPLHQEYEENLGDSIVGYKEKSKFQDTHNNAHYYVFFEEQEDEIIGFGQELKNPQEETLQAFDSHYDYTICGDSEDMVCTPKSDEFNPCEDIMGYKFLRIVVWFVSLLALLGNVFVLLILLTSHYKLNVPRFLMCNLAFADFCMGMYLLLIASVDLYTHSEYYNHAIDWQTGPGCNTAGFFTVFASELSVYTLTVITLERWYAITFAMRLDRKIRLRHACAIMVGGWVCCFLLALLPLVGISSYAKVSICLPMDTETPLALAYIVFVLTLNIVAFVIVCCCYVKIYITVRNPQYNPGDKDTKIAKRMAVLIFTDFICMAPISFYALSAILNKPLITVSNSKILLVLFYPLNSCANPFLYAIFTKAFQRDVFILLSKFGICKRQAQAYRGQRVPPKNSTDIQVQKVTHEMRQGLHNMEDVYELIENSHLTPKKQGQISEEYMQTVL

CC(O)c1ccccc1 (stereo not given)
not listed: [10]
inactive: all other assays above

CCCCCCC(C)(C)C(=O)O
not listed: [9] | [10]
inactive: all other assays above

COc1cc(C(=O)NCCCCCC(=O)O)cc(OC)c1OC
not listed: [9]
inactive: all other assays above

CC1(C)O[C@@H]2C[C@H]3[C@@H]4C[C@H](F)C5=CC(=O)C=C[C@]5(C)[C@H]4[C@@H](O)C[C@]3(C)[C@]2(C(=O)CO)O1
active: [3] 0.0119 µM
not listed: [9] | [10]
inactive: all other assays above

CCC1NC(=O)c2cc(S(N)(=O)=O)c(Cl)cc2N1 (stereo not given)
inactive: all assays above

C=C(C)C(=O)OCCCCCCCCCCCCC
inactive: all assays above

Nc1ncnc2c1ncn2[C@H]1CC[C@@H](CO)O1
inactive: all assays above

CC1=C(CC=O)C(C)(C)CCC1
inactive: all assays above

CC(=O)c1cc2ccccc2s1
not listed: [9]
inactive: all other assays above

CCOC(=O)c1ccc(OCCN2C[C@H](O)[C@@H](O)[C@H](O)[C@H]2CO)cc1
not listed: [9]
inactive: all other assays above

Oc1cccc(O)c1O
active: [2] 68 µM
inactive: all other assays above

CC(C)(c1ccccc1)c1ccccc1
not listed: [9]
inactive: all other assays above

CC1CC(OC(=O)C(O)c2ccccc2)CC(C)(C)N1C (stereo not given)
not listed: [10]
inactive: all other assays above

C=Cc1ccc(S(=O)(=O)O)cc1
active: [1] 17.2 µM
not listed: [9]
inactive: all other assays above

Cc1ccccc1S
inactive: all assays above

NC(=O)c1ccncc1
inactive: all assays above

Clc1cc(Cl)nc(Cl)n1
inactive: all assays above

C1C[C@@H]2[C@H]3CC[C@H](C3)[C@@H]2C1
not listed: [10]
inactive: all other assays above

O=C1NC(=O)c2cc([N+](=O)[O-])ccc21
not listed: [10]
inactive: all other assays above

CCC(=O)OC
inactive: all assays above

C=C1CCC2CC1C2(C)C (stereo not given)
not listed: [10]
inactive: all other assays above

NCCNCCO
not listed: [9]
inactive: all other assays above

C=C/C(C)=C/C/C=C(\C)CCC=C(C)C
inactive: all assays above

Cc1cc(C)cc(N)c1
inactive: all assays above

C[C@@H]1CN(CCCn2c3ccccc3c3ccccc32)C[C@H](C)N1
active: [1] 33.5 µM | [4] 29.8 µM | [5] 11.9 µM | [6] 11.9 µM
inactive: all other assays above

CC(C)C(O)(c1ccc(OC(F)(F)F)cc1)c1cncnc1 (stereo not given)
active: [4] 30.5 µM
inactive: all other assays above

CC(C)C=O
inactive: all assays above

Cc1cc(C)c(N)cc1C
not listed: [9]
inactive: all other assays above

CCCCCC#CC(=O)OC
not listed: [9]
inactive: all other assays above

C1COC1
inactive: all assays above

O=c1[nH]ncc2ccccc12
inactive: all assays above

CC(C)=CCC1C(=O)N(c2ccccc2)N(c2ccccc2)C1=O
not listed: [10]
inactive: all other assays above

N#CCc1ccc(Cl)cc1Cl
not listed: [10]
inactive: all other assays above

O=c1[nH]c2ccc(Cl)cc2o1
not listed: [9] | [10]
inactive: all other assays above

CCOC(=O)/C=C/C(=O)OCC
inactive: all assays above

O[C@@H]1CO[C@H]2[C@@H]1OC[C@@H]2O
inactive: all assays above

c1csc(SSc2cccs2)c1
active: [4] 8.63 µM | [5] 9.69 µM | [6] 9.69 µM
not listed: [9]
inactive: all other assays above

Cc1[nH]cnc1CN1CCc2c(c3ccccc3n2C)C1=O
not listed: [9]
inactive: all other assays above

C=C(C)CCCC(C)CCO (stereo not given)
inactive: all assays above

CCC(OCCCOC)OC(C)=O (stereo not given)
inactive: all assays above

O=C(Nc1cccc2c(=O)cc(-c3nn[nH]n3)oc12)c1ccc(OCCCCc2ccccc2)cc1
not listed: [6] | [9] | [10]
inactive: all other assays above

C[C@@H]1CC(=O)NN=C1c1ccc(NN=C(C#N)C#N)cc1
active: [2] 26.6 µM
not listed: [4]
inactive: all other assays above

CC(C)c1nc(CN(C)C(=O)N[C@H](C(=O)N[C@@H](Cc2ccccc2)C[C@H](O)[C@H](Cc2ccccc2)NC(=O)OCc2cncs2)C(C)C)cs1
inactive: [1] | [3] | [7] | [8]
active: [2] 13.3 µM | [5] 29.8 µM | [6] 26.6 µM

c1ccc2sc(SN(C3CCCCC3)C3CCCCC3)nc2c1
not listed: [4] | [9]
inactive: all other assays above

Clc1ccc(Nc2nnc(Cc3ccncc3)c3ccccc23)cc1
active: [4] 26.6 µM
not listed: [5] | [6] | [9]
inactive: all other assays above

OC[C@H]1O[C@@H](n2cnc3c(=S)nc[nH]c32)[C@H](O)[C@@H]1O
inactive: [1] | [2] | [3] | [10] | [9]

COC(=O)[C@H]1[C@H]2C[C@@H]3c4[nH]c5cc(OC)ccc5c4CCN3C[C@H]2C[C@@H](OC(=O)/C=C/c2ccc(O)c(OC)c2)[C@@H]1OC
not listed: [5] | [6] | [10]
inactive: all other assays above

C/C=C(/C(=C/C)c1ccc(O)cc1)c1ccc(O)cc1
not listed: [4] | [6]
inactive: all other assays above
